KCNH2 3.1 inh – qHTS for Inhibitors of KCHN2 3.1: Mutant qHTS; activity change, % (tested at about 1.8 µM); 340,000 compounds, 0.95% hits; U2OS KCNH2 3.1, thallium flux FluxOr; stronger effect = lower value;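 active = maximum activity change below -70%; inconclusive = maximum activity change from -70% to -50%; inactive = maximum activity change above -50%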;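 also: thallium influx rate constant from kinetic fluorescence after stimulation buffer; % is scaled to controls: 0 for no effect and ±100 for the full control effect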
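Kinetic fluorescence (2 min after stimulation buffer) measures Tl+ influx through KCNH2 3.1 expressed by viral transduction in U2OS cells; the rate constant is normalized against DMSO controls serving as positive and negative references.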
hERG WT inh – qHTS for Inhibitors of KCHN2 3.1: Wildtype qHTS; Voltage-gated inwardly rectifying potassium channel KCNH2 (Homo sapiens), Q12809; U2OS, BacMam KCNH2, thallium flux FluxOr; stronger effect = lower value; activity change, % at 1.84 µM; 340,000 compounds, 0.37% hits; AID 720551, 2013;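 active = maximum activity change below -70%; inconclusive = maximum activity change between -70% and -50%; inactive = maximum activity change above -50%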; also: % is scaled to controls: 0 for no effect and ±100 for the full control effect
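U2OS cells transduced with wild-type KCNH2 virus are loaded with FluxOr dye for 45 min, and thallium flux is measured in kinetic reads before and after stimulation buffer. Rate constants are normalized to DMSO controls.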
p53 reactivation – qHTS assay for re-activators of p53 using a Luc reporter | 320,000 compounds, 0.063% hits | H1299 p53-A138V BP100-luciferase reporter, luminescence, 24 h | AID 504706, 2011 | Potency, µM (highest dose often 92.2 µM), without a hit: at the top dose activity change, positive = activation, usual class: activators; also: potency is read from the fitted curve at half-maximal effect; % of control where 0% means no effect; nearly all actives have a fitted effect of over 45% in size
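p53-null H1299 cells stably carrying temperature-sensitive p53-A138V and a BP100-luciferase reporter were pinned with compounds (4-point, 1:5 series) and held 24 hrs at 37 deg C. Luminescence was read 10 min after detection reagent.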
S-ASM inh – Inhibitors of Secretory Acid Sphingomyelinase (S-ASM): qHTS. placental ASM, HMU-PC fluorogenic substrate, 60 min. Potency, µM (doses to about 57.5 µM), for inactives: at the top dose activity change, negative = inhibition, hits mostly inhibitors. 340,000 compounds, 0.006% hits. AID 504937, 2011; also: potency is read from the fitted curve at half-maximal effect
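Fluorogenic HMU-PC substrate (9 uM final) is turned over by placental ASM in 60 min at 37 C after a 10 min compound preincubation. Reaction ended by alkaline stop (pH 10), with fluorescence read at 386/447 nm.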
Mm-Cpn inhibitor – Inhibitors of TCP-1 ring complex (TRiC) of Methanococcus maripaludis (MmCpn): qHTS; Chaperonin Mm-Cpn (Methanococcus maripaludis); purified Mm-Cpn ATPase, ADP Transcreener TR-FRET; Potency, µM (series often up to 76.9 µM), without a hit: at the top dose activity, negative = inhibition, most hits filed as inhibitors; 330,000 compounds, 0.031% hits; AID 504842, 2011; also: potency is read from the fitted curve at half-maximal effect; % is scaled to controls: 0 for no effect and ±100 for the full control effect; nearly all actives have a fitted effect of over 80% in size
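Compound-treated chaperonin, 25 nM final, turns over 10 uM ATP at 37°C for 30 min following a 10 min preincubation; ADP generated competes with ADP-d2 for Eu-cryptate antibody, lowering FRET.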
uPA generation – qHTS for Inhibitors of Cell Surface uPA Generation; cell surface uPA generation assay, qHTS; 330,000 compounds, 0.31% hits; Potency, µM (highest dose often 38.3 µM), inactives show at the top dose activity change, negative = inhibition, hits mostly inhibitors; active = well fitted inhibition curve with a large enough effect; inconclusive = small, poorly fitted or top-dose-only effect; inactive = no such curve, though single readings can be large or run the other way; tested in mouse RAW 264.7 cells; also: potency is read from the fitted curve at half-maximal effect; % is scaled to controls: 0 for no effect and ±100 for the full control effect; nearly all actives have a fitted effect of over 55% in size
Active calls of the source: *; i = inactive; ? = inconclusive; / = not tested or not shown; [ ] = remark or other dose. Shown are actives, neighbours in structure and some others; about 1.4% of the full set was active somewhere. Unless noted, calls follow the shape of the dose curve; as a rule, active = well fitted curve in the direction sought with a large enough effect; inconclusive = small, poorly fitted or top-dose-only effect, or another doubt; inactive = no such curve, though single readings can be large; an effect the other way counts as inactive or inconclusive.

SMILES	KCNH2 3.1 inh	hERG WT inh	p53 reactivation	S-ASM inh	Mm-Cpn inhibitor	uPA generation
CC1=C(C(=O)N2CCOCC2)CC(CC(=O)NCCN2CCOCC2)C(=O)N1Cc1ccccc1 (stereo not given)	4.5	-6.9	/	/	/	/
Cc1cccc(C)c1NC(=S)N(Cc1cccs1)C1CCCC1	?	-3.8	2.3%	5.2%	0.6%	0.7%
CCc1c(C)nc(SC/C=C/c2ccccc2)[nH]c1=O	-119.7*	-2.8	-9.9%	-1.3%	0.1%	?
COc1ccccc1NC(=O)Nc1ccc(-n2ccc(C(F)(F)F)n2)cc1	-201.5*	-124.5*	10.4%	-1.2%	-1.3%	-5.3%
CCOc1ccc2nc(N3CCCC(C(=O)N4CCN(CC)CC4)C3)sc2c1 (stereo not given)	-85.6*	5.8	?	5.5%	-2.0%	?
COc1cc2c(cc1CNC[C@H]1O[C@@H](n3ccc(N)nc3=O)[C@H](O)[C@@H]1O)OCO2	2.3	-7.1	/	/	/	/
C[C@H](CO)N1C[C@H](C)[C@@H](CN(C)Cc2ccc(Oc3ccccc3)cc2)Oc2ccc(NC(=O)Cn3cnnn3)cc2C1=O	10.0	-272.9*	-6.0%	0.4%	1.8%	6.2%
CN(CCc1ccccc1)C(=O)c1ccc(NC(=O)Cc2ccc(NC(=O)C3CCN(C(=O)CCc4ccccc4)CC3)cc2)cc1	2.4	-23.3	/	1.9%	/	?
Oc1ccc(/C=N/NC(=S)Nc2cccnc2)cc1	4.6	-8.5	7.7%	15.2%	-0.1%	3.98µM*
N/C(=N\OC(=O)c1ccc2ccccc2c1)c1ccccc1Cl	-22.9	-21.2	20µM*	-1.0%	0.5%	?
Cc1ccc(C(=O)CSc2nnc(COc3ccc(C#N)cc3)n2-c2ccccc2)cc1	-16.9	8.5	12.8%	6.6%	-7.7%	1.0%
COc1ccc(CN2[C@@H](CC(C)=O)c3ccc(/C=C/C(C)=O)cc3S2(=O)=O)cc1	4.9	3.4	/	0.5%	/	?
Fc1ccc(Nc2nc(NCc3ccco3)c3ccccc3n2)cc1	-91.9*	-12.6	4.8%	-2.4%	3.3%	?
Cc1cc(Cl)ccc1OCC(O)CNCCc1ccc(S(N)(=O)=O)cc1 (stereo not given)	-98.5*	?	-5.1%	-9.3%	5.4%	6.7%
CCOC(=O)c1ccc(N2N=C(C)/C(=C/C=C/c3ccco3)C2=O)cc1	11.9	-8.7	0.3%	?	0.5%	0.2%
Nc1nc(N)c2[nH]cnc2n1	-91.9*	-3.9	/	22.8%	/	?
Cc1noc(C)c1S(=O)(=O)N1CCN(c2ccc([N+](=O)[O-])cc2)CC1	-80.1*	-47.2	-8.2%	-13.9%	1.2%	3.2%
COc1ccc(CCCNC(=O)C2CCC(=O)N(CC3CCCCC3)C2)cc1 (stereo not given)	-168.4*	-173.3*	0.5%	-1.0%	0.4%	-3.8%
COc1ccc(OC)c(/C=N/Nc2nncn2/N=C/c2cc(OC)ccc2OC)c1	6.9	-21.1	-11.8%	45.4%	-2.4%	10µM*
S=c1nn[nH]c2ccccc12	2.1	-3.1	/	-1.4%	/	0.3%
COc1cc(CNCCc2ccc(S(N)(=O)=O)cc2)ccc1OCc1ccc(Cl)cc1	-108.5*	-31.2	-19.6%	-10.0%	-4.1%	/
CC(=O)Nc1c(Cl)c(Cl)c2c(c1Cl)C(=O)c1cc(Cl)ccc1-2	/	4.1	/	-8.8%	/	-2.9%
C=CCN=c1scc(-c2ccc3c(c2)NC(=O)CO3)n1/N=C(\C)c1ccccn1	-95.4*	2.1	0.8%	19.4%	-0.3%	-5.0%
COc1cccc(C(=O)NC2CC3CCCC(C2)N3Cc2ccc(C)cc2)c1 (stereo not given)	-71.4*	6.7	/	8.8%	?	29.8%
